From PubChem BioAssay (EPA / NIEHS) come the findings set out here.

Activity calls are given as the source filed them. Rule for the calls: active = hit-call score of the fitted dose curve at least 0.9, where 1 is the maximum; inactive = score below 0.9.

Conditions in all cases: mRNA level, 48 h; actives raise or lower the signal
Read-out in assay [1]: Alkaline Phosphatase, Placental (ALPP) gene, ALPP (gene 250)
Briefly: LTEA_HepaRG_ALPP: Life Technologies and Expression Analysis (LTEA) Assay for Alkaline Phosphatase, Placental (ALPP) gene using HepaRG (AID 2283468). The essentials: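 ALPP transcript level, measured by qRT-PCR and normalized to three housekeeping genes (ACTB, GAPDH, POLR2A), after 48 h dosing of differentiated HepaRG in serum-free induction medium. Top concentration 100 uM with half-log dilutions (8 points, 0.5% DMSO, duplicates); bidirectional fitting relative to DMSO.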

Read-out in assay [2]: Bcl-2 (BAD) gene, BAD (gene 572)
Kind of assay: LTEA_HepaRG_BAD: Life Technologies and Expression Analysis (LTEA) Assay for Bcl-2 (BAD) gene using HepaRG (AID 2283469). The essentials:
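Differentiated human HepaRG cells in serum-free induction medium were exposed in duplicate for 48 h to eight concentrations (top 100 uM, half-log steps, 0.5% DMSO). BAD mRNA was quantified by qRT-PCR normalised to ACTB, GAPDH and POLR2A, with bidirectional fitting versus DMSO.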

Read-out in assay [3]: Bcl-2 (BAX) gene, BAX (gene 581)
Kind of assay: LTEA_HepaRG_BAX: Life Technologies and Expression Analysis (LTEA) Assay for Bcl-2 (BAX) gene using HepaRG (AID 2283470). The essentials: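 Differentiated HepaRG cells exposed 48 h in serum-free induction medium, eight half-log concentrations from 100 uM, in duplicate, 0.5% DMSO vehicle. BAX mRNA by TaqMan qRT-PCR, normalised to ACTB, GAPDH and POLR2A.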

Read-out in assay [4]: Alpha-fetoprotein (AFP) gene, AFP (gene 174)
Briefly: LTEA_HepaRG_AFP: Life Technologies and Expression Analysis (LTEA) Assay for Alpha-fetoprotein (AFP) gene using HepaRG (AID 2283472). An outline of the steps:
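Differentiated human HepaRG cells exposed 48 h in serum-free induction medium, 8-point half-log series from 100 uM in 0.5% DMSO, duplicate. AFP mRNA by qRT-PCR, normalized to ACTB, GAPDH, POLR2A; bidirectional fit vs DMSO.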

Read-out in a further assay: BCL2L11 (gene 10018)
Kind of assay: LTEA_HepaRG_BCL2L11: Life Technologies and Expression Analysis (LTEA) Assay for Bcl-2 (BCL2L11) gene using HepaRG (AID 2283473). An outline of the steps:
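BCL2L11 transcript levels are measured by Fluidigm qRT-PCR, normalized to three housekeeping genes. HepaRG cultures were plated 48 h, then treated 48 h with test chemical (top 100 uM, half-log, 0.5% DMSO vehicle); curves were fitted bidirectionally against DMSO.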

Read-out in assay [5]: Apolipoprotein A-V (APOA5) gene, APOA5 (gene 116519)
Kind of assay: LTEA_HepaRG_APOA5: Life Technologies and Expression Analysis (LTEA) Assay for Apolipoprotein A-V (APOA5) gene using HepaRG (AID 2283474). The essentials: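 APOA5 transcript levels were quantified by qRT-PCR, normalized to three housekeeping genes, after 48 h chemical treatment of HepaRG cells (8 points, 100 uM maximum, half-log steps, 0.5% DMSO). Curves fitted in both directions against vehicle.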

Read-out in assay [6]: Apoptosis regulator Bcl-2 (Homo sapiens) (UniProt P10415)
Briefly: LTEA_HepaRG_BCL2: Life Technologies and Expression Analysis (LTEA) Assay for Bcl-2 gene using HepaRG (AID 2283475). The essentials:
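Differentiated human HepaRG cells in serum-free induction medium exposed 48 h, in duplicate, to 8-point half-log series from 100 uM in 0.5% DMSO. BCL2 mRNA by qRT-PCR (TaqMan/Fluidigm), normalized to ACTB, GAPDH, POLR2A; bidirectional fit against DMSO.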

Read-out in assay [7]: Bcl-2 (BID) gene, BID (gene 637)
Briefly: LTEA_HepaRG_BID: Life Technologies and Expression Analysis (LTEA) Assay for Bcl-2 (BID) gene using HepaRG (AID 2283476). An outline of the steps: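 Gene expression by qRT-PCR in HepaRG cells after 48 h exposure, duplicate wells, eight half-log concentrations topping at 100 uM in 0.5% DMSO. Normalized to ACTB, GAPDH, POLR2A; bidirectional fitting relative to DMSO.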

Read-out in a further assay: Caspase-3 (Homo sapiens) (UniProt P42574)
Kind of assay: LTEA_HepaRG_CASP3: Life Technologies and Expression Analysis (LTEA) Assay for cysteine-aspartic acid protease (CASP3) using HepaRG (AID 2283477). An outline of the steps:
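Expression of CASP3 was quantified by TaqMan qRT-PCR against three housekeeping genes (ACTB, GAPDH, POLR2A), bidirectionally versus 0.5% DMSO. HepaRG cultures received compounds in duplicate, top 100 uM with half-log steps, for 48 h in serum-free induction medium.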

Read-out in assay [8]: Cytochrome P450 (CYP24A1), CYP24A1 (gene 1591)
Briefly: LTEA_HepaRG_CYP24A1: Life Technologies and Expression Analysis (LTEA) Assay for Cytochrome P450 (CYP24A1) using HepaRG (AID 2283478). An outline of the steps: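 mRNA of CYP24A1 quantified by TaqMan qRT-PCR (ACTB/GAPDH/POLR2A normalization) after 48 h chemical exposure of HepaRG cells, top concentration 100 uM, half-log steps, 0.5% DMSO vehicle, duplicates. Curves fitted bidirectionally against DMSO baseline.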

Read-out in assay [9]: Cytochrome P450 (CYP1A2), CYP1A2 (gene 1544)
Briefly: LTEA_HepaRG_CYP1A2: Life Technologies and Expression Analysis (LTEA) Assay for Cytochrome P450 (CYP1A2) using HepaRG (AID 2283479). The essentials: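 CYP1A2 transcript measured by TaqMan qRT-PCR against three housekeeping genes after 48-hour chemical exposure of HepaRG cells. Eight-point half-log series topping at 100 uM in 0.5% DMSO, duplicates; gain or loss fitted relative to vehicle.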

Read-out in assay [10]: cysteine-aspartic acid protease (CASP8), CASP8 (gene 841)
Kind of assay: LTEA_HepaRG_CASP8: Life Technologies and Expression Analysis (LTEA) Assay for cysteine-aspartic acid protease (CASP8) using HepaRG (AID 2283480). An outline of the steps: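 Differentiated human HepaRG cells, plated 48 h then switched to serum-free induction medium, were exposed in duplicate for 48 h to 8 half-log concentrations up to 100 uM in 0.5% DMSO. CASP8 mRNA was quantified by qRT-PCR, normalized to ACTB/GAPDH/POLR2A.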

Read-out in assay [11]: Cytochrome P450 (CYP2B6), CYP2B6 (gene 1555)
Briefly: LTEA_HepaRG_CYP2B6: Life Technologies and Expression Analysis (LTEA) Assay for Cytochrome P450 (CYP2B6) using HepaRG (AID 2283481). The essentials:
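CYP2B6 transcript level quantified by qRT-PCR against three housekeeping genes, fitted bidirectionally relative to DMSO. HepaRG cultures received chemicals for 48 h, 8-point half-log series from 100 uM in 0.5% DMSO, duplicate wells, serum-free induction medium.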

Read-out in assay [12]: Cytochrome P450 2C19 (Homo sapiens) (UniProt P33261)
Briefly: LTEA_HepaRG_CYP2C19: Life Technologies and Expression Analysis (LTEA) Assay for CYP2C19 using HepaRG (AID 2283482). The essentials: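 CYP2C19 transcript levels by qRT-PCR, normalized to three housekeeping genes, in HepaRG cells after 48 h chemical exposure. Eight-point half-log series topping at 100 uM, 0.5% DMSO vehicle. Increases and decreases both fitted against DMSO.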

Read-out in a further assay: CYP2C8 (gene 1558)
Kind of assay: LTEA_HepaRG_CYP2C8: Life Technologies and Expression Analysis (LTEA) Assay for CYP2C8 using HepaRG (AID 2283483). An outline of the steps:
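Differentiated human HepaRG cells were exposed for 48 h in serum-free induction medium to eight half-log concentrations up to 100 uM in 0.5% DMSO, in duplicate. CYP2C8 mRNA was measured by TaqMan qRT-PCR, normalized to ACTB, GAPDH and POLR2A, and fitted bidirectionally against DMSO.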

Read-out in the next assay: CYP2C9 (gene 1559)
Briefly: LTEA_HepaRG_CYP2C9: Life Technologies and Expression Analysis (LTEA) Assay for CYP2C9 using HepaRG (AID 2283484). An outline of the steps: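 Differentiated human HepaRG cells were exposed 48 h in serum-free induction medium to eight half-log concentrations up to 100 uM in 0.5% DMSO. CYP2C9 mRNA was measured by qRT-PCR, normalized to ACTB, GAPDH and POLR2A, and fitted bidirectionally against DMSO.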

Read-out in the next assay: CYP2E1 (gene 1571)
Briefly: LTEA_HepaRG_CYP2E1: Life Technologies and Expression Analysis (LTEA) Assay for CYP2E1 using HepaRG (AID 2283485). The essentials: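 HepaRG cells, plated 48 h, then exposed 48 h in serum-free induction medium to eight half-log concentrations from 100 uM in 0.5% DMSO, duplicate. CYP2E1 mRNA by qRT-PCR, normalized to ACTB/GAPDH/POLR2A; bidirectional fit versus DMSO.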

Read-out in another assay: CYP4A11 (gene 1579)
Briefly: LTEA_HepaRG_CYP4A11: Life Technologies and Expression Analysis (LTEA) Assay for CYP4A11 using HepaRG (AID 2283486). The essentials: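 Readout is CYP4A11 transcript level by qRT-PCR, normalized to three housekeeping genes and fitted bidirectionally against 0.5% DMSO. Human HepaRG cells were treated 48 h, in duplicate, with an 8-point half-log series topping at 100 uM.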

Read-out in assay [13]: Cytochrome P450 3A4 (Homo sapiens) (UniProt P08684)
Kind of assay: LTEA_HepaRG_CYP3A4: Life Technologies and Expression Analysis (LTEA) Assay for CYP3A4 using HepaRG (AID 2283487). The essentials: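 In a human hepatic line (HepaRG), duplicate wells were treated 48 h with up to 100 uM chemical in half-log dilutions. Endpoint: CYP3A4 mRNA induction or loss relative to 0.5% DMSO vehicle, by qRT-PCR.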

Read-out in assay [14]: adenosine kinase (ADK) gene, ADK (gene 132)
Kind of assay: LTEA_HepaRG_ADK: Life Technologies and Expression Analysis (LTEA) Assay for adenosine kinase (ADK) gene using HepaRG (AID 2283471). The essentials: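 Following 48 h exposure of HepaRG cells in 0.5% DMSO (top concentration 100 uM, duplicate wells), ADK mRNA induction or suppression was measured by qRT-PCR, normalised to ACTB/GAPDH/POLR2A, and fitted bidirectionally relative to vehicle.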

Apoptosis regulator Bcl-2 (Homo sapiens), sequence (P10415 whole entry, looked up): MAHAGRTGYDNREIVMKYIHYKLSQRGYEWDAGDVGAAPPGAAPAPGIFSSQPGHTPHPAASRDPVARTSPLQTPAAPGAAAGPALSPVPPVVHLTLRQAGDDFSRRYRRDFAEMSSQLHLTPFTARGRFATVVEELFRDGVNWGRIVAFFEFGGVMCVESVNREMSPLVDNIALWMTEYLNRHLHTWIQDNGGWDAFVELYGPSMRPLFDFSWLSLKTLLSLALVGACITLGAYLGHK
Cytochrome P450 2C19 (Homo sapiens), sequence (P33261 whole entry, looked up): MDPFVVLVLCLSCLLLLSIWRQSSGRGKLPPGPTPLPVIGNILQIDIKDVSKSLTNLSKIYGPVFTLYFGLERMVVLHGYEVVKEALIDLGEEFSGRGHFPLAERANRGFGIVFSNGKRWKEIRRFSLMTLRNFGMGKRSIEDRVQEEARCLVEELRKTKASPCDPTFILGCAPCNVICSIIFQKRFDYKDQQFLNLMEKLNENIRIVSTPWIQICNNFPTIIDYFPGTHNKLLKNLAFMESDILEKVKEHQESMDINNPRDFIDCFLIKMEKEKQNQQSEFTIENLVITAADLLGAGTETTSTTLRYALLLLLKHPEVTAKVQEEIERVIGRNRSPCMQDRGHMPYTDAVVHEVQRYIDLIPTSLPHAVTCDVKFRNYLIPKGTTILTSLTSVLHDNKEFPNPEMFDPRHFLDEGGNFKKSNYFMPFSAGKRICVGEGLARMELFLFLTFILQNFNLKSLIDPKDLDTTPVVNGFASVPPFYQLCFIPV
Cytochrome P450 3A4 (Homo sapiens), sequence (P08684 whole entry, looked up): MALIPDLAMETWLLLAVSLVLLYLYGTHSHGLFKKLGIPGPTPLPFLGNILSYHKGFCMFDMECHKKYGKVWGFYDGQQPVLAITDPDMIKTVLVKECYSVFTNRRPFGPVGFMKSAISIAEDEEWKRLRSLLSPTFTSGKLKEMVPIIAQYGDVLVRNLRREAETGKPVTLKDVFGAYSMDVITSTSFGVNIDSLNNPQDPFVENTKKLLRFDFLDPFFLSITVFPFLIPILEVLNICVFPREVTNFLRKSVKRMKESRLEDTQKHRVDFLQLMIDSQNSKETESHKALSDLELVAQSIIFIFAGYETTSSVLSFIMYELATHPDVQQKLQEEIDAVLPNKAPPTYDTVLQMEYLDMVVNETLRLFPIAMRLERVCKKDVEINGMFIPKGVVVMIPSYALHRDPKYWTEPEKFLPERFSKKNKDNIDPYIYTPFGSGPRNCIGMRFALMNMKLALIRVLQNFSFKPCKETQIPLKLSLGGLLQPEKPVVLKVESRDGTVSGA
Caspase-3 (Homo sapiens), sequence (P42574 whole entry, looked up): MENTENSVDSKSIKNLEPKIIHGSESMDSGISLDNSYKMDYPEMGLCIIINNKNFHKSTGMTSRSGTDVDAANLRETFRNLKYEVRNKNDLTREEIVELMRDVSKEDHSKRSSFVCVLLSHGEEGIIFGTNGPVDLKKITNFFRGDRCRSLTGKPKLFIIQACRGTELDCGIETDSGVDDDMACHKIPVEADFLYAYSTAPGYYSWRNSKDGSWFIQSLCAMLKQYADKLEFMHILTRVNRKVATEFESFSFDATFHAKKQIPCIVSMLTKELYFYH

`C[N+]1(C)CCCCC1`: the result (in assay [1]; in assay [2]; in assay [3]; in [4]; with BCL2L11 (gene 10018); in assay [5]) was inactive. Moreover, the call (in assay [6]; in [7]; in the assay with Caspase-3 (Homo sapiens); in [8]; in assay [9]; in assay [10]) was inactive. Also, the compound was called inactive (in assay [11]; in assay [12]; in the assay with CYP2C8 (gene 1558); in the assay with CYP2C9 (gene 1559); in the assay with CYP2E1 (gene 1571); with CYP4A11 (gene 1579)). For the same compound, the result in assay [13] was inactive.
Usually AC50 stands for the concentration giving half of the maximal activity seen. On to `C[Si](Cn1cncn1)(c1ccc(F)cc1)c1ccc(F)cc1`, for which the AC50 in assay [1] was 50 µM (active); in [3] it was 78.9 µM (active); in assay [4] it was 25.4 µM (active); in assay [5], 15.8 µM (active); in [6], 35 µM (active); in assay [7] it was 50 µM (active). For the same compound, the AC50 in [9] is 85.6 µM (active); in assay [11] it was 68.8 µM (active); in assay [12] it was 80.1 µM (active); with CYP2C8 (gene 1558), 71.8 µM (active); with CYP2C9 (gene 1559) it was 35.5 µM (active); with CYP2E1 (gene 1571), 19.4 µM (active). For the same compound, the figures for the AC50 (with CYP4A11 (gene 1579); in assay [13]) were 25.9 µM (active) and 82.4 µM (active), respectively. Moreover, the outcome (with BCL2L11 (gene 10018); with Caspase-3 (Homo sapiens); in assay [8]; in assay [10]) was inactive.
Consider `CCOP(=S)(OCC)OC(Cl)C(Cl)(Cl)Cl` (centres undefined), for which the outcome (in assay [2]; in assay [3]; in assay [14]; in assay [4]; in the assay with BCL2L11 (gene 10018); in assay [5]) was inactive. Further, the result (in [6]; in assay [7]; with Caspase-3 (Homo sapiens); in assay [8]; in [9]; in [10]) was inactive. Further, the compound was called inactive (in [12]; in the assay with CYP2C8 (gene 1558); in the assay with CYP2C9 (gene 1559); with CYP2E1 (gene 1571); in the assay with CYP4A11 (gene 1579)). The AC50 in assay [11] is 24 µM (active); in [13] it was 50 µM (active).
For `CC(C)=CC1C(C(=O)OCN2C(=O)C3=C(CCCC3)C2=O)C1(C)C` (centres undefined), the result (in assay [1]; in assay [2]; in assay [3]; in [4]; with BCL2L11 (gene 10018); in assay [5]) was inactive. Further, the result (in [6]; in assay [7]; with Caspase-3 (Homo sapiens); in assay [8]; in assay [10]; with CYP2C8 (gene 1558)) was inactive. For the same compound, the call (with CYP2C9 (gene 1559); in the assay with CYP2E1 (gene 1571); with CYP4A11 (gene 1579); in assay [13]) was inactive. The figures for the AC50 in assay [9] and in assay [11] were 31.5 µM (active) and 50 µM (active), respectively.
